Test results published in PubChem BioAssay AID1259336 (Sattelle Laboratory, UCL Respiratory, Division of Medicine, …, 2017).
Unmarked numbers belong to inactive results. Active and inactive are the calls of the source. Cut-off read from the data, not from the text of the source: active = log2 fold change growth below about -1.8; inactive = the rest.

assay: anthelmintic activity against nematode growth – whole organism, log2 fold change (AID 1259336);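 note: growth scored by imaging after five days at 20 °C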; conditions: C. elegans growth, anthelmintic screen; stronger effect = lower value

Structure (SMILES)	log2 fold change growth
O=C(C1CCN(c2nnc(-n3cccc3)s2)CC1)N1CCC(Cc2ccccc2)CC1	0.102
FC(F)(F)c1cccc(-c2nc3c(NCc4ccncc4)nccc3[nH]2)c1	0.0714
Cc1cc(Cl)ccc1NC(=O)CCc1ccc(S(=O)(=O)NCC(C)C)cc1	-0.221
CCc1nc2ccc(C(=O)NCc3ccc4c(c3)OCO4)cn2c1N(C)Cc1cccs1	-0.917
Nc1ncc(Br)cc1-c1nc2ncc(Cl)cc2[nH]1	0.329
O=C(c1ccco1)N(CCCn1ccnc1)c1nc2c(Cl)cccc2s1	-2.18 (active)
COc1cccc(-n2nnnc2S(=O)(=O)Cc2ccccc2)c1	0.034
Cc1ccc2[nH]c([C@H]3CCCNC3)c(-c3ccncc3)c2c1	0.649
Cc1ccc(C(=O)Nc2ccc(S(=O)(=O)O)c3cc(S(=O)(=O)O)cc(S(=O)(=O)O)c23)cc1NC(=O)c1cccc(NC(=O)Nc2cccc(C(=O)Nc3cc(C(=O)Nc4ccc(S(=O)(=O)O)c5cc(S(=O)(=O)O)cc(S(=O)(=O)O)c45)ccc3C)c2)c1	0.211
CCCCc1ccc(C(=O)Nc2nccc3ccccc23)nc1	0.243
C[C@H](C(N)=O)N1CCCC[C@H]1c1ccc(OCc2cccc(F)c2)cc1	-0.0659
Cc1ccc(S(=O)(=O)n2cc(-c3ccnc(N)c3)c3cc(Br)cnc32)cc1	-0.39
Oc1c(I)cc(I)c2cccnc12	0.0616
Cc1nn(C)cc1[C@H](C)Nc1nncc(-c2ccc(C(F)(F)F)cc2)n1	0.429
CN1CCN(S(=O)(=O)c2ccc(-c3ccc4c(Nc5ccc6n[nH]nc6c5)ccnc4c3)cc2)CC1	-0.667
COc1ccc(O[C@@H](C)C(=O)Nc2ccc(Cl)cc2C)cc1	0.539
CCn1cnc2c(Nc3cc(F)cc(F)c3)nc(C#N)nc21	-0.053
CNCC[C@H](Oc1ccc(C(F)(F)F)cc1)c1ccccc1	0.102
CC(C)c1ncc(-c2ccncc2)c(C2CCC(CNC(=O)c3cccnc3)CC2)n1 (stereo not drawn)	-0.0296

Structure (SMILES)	log2 fold change growth
COc1ccc(-c2onc(C(F)(F)F)c2-c2ccc(Cl)cc2)c(O)c1	0.102
Cc1cccnc1NC(=O)c1cccc(OCc2c(C)noc2C)c1	0.0511
CC(C)NCC(=O)Nc1cccc(C(=O)Nc2cccc(C(F)(F)F)c2)c1	0.0022
COc1cncc(-c2cncc(N3CCN(c4ccncc4)CC3)n2)c1	-0.191
COC(=O)c1c(NC(=O)c2c(F)c(F)c(F)c(F)c2F)sc2c1CCCCC2	0.243
O=C(Nc1cccc(-c2ccc(NCCCN3CCCC3)nc2)c1)c1ccccc1	0.467
c1ccc(-c2cc(N3CCCCC3)c3ccccc3n2)nc1	-1.36
CC(=O)NC[C@H]1CN(c2ccc(-c3ccc(CNCc4cn[nH]n4)cc3)c(F)c2)C(=O)O1	0.387
Cc1noc(C)c1C(=O)N1CCC[C@H](c2[nH]c3c(C)cccc3c2-c2ccncc2)C1	-0.149
O=C(Cn1ccnc1[N+](=O)[O-])NCc1ccccc1	0.415
Cc1[nH]n2c(=O)c3c(nc2c1-c1ccc(Cl)cc1)CCCC3	-0.182
COc1cccc(CC(=O)N2CCC(n3c(C)nc4ccc(F)cc43)CC2)c1	0.116
O=C(Nc1ccc2c(c1)B(O)OC2)c1ccccc1C(F)(F)F	-8.94 (active)
NCCC(O)C(=O)N[C@@H]1C[C@H](N)[C@@H](OC2O[C@H](CN)[C@@H](O)[C@H](O)[C@H]2O)[C@H](O)C1OC1O[C@H](CO)[C@@H](O)[C@H](N)[C@H]1O (stereo partly drawn)	0.334
c1ccc2c(c1)CN(CC1CC1)CC1(CCN(Cc3c[nH]c4cnccc34)CC1)O2	0.264
Cc1[nH]c2ccccc2c1[C@H](c1cccs1)N1CCN(C)CC1	-0.0891
CC(C)n1ncc2c(C(=O)NC[C@@H](c3cccs3)N3CCOCC3)cc(-c3ccccc3)nc21	-2.7 (active)
C[C@H](Oc1ccccc1)C(=O)Nc1nc(-c2ccccn2)cs1	-0.519
CC(=O)N1CCc2cc3nc(C)cc(C)c3cc21	0.139
